Measurements from PubChem BioAssay (NCI).
Compounds without any hit were thinned out: in the full panel of roughly 83,000, 20% have a hit.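 48-hour exposure, single concentration, 96-well plates; percent growth endpoint where 0 means no net growth. Active: below 10.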 A number with no mark means an inactive call. Active and inactive are the calls of the source.

Key:
Test in all cases: NCI-60 one-dose screen, 48 h (100 = growth as untreated, 0 = no growth, -100 = all killed)
Settings in all cases: 10 µM unless noted
NCI-H23 lung = test system: NCI-H23 lung
NCI-H226 lung = test system: NCI-H226 lung
NCI-H322M lung = test system: NCI-H322M lung
HOP-62 NSCLC = test system: HOP-62 NSCLC
NCI-H460 lung = test system: NCI-H460 lung
HOP-92 NSCLC = test system: HOP-92 NSCLC
NCI-H522 lung = test system: NCI-H522 lung
A549/ATCC NSCLC = test system: A549/ATCC NSCLC
786-0 renal = test system: 786-0 renal
COLO 205 colon = test system: COLO 205 colon
DU-145 prostate = test system: DU-145 prostate
K-562 leukemia = test system: K-562 leukemia
MALME-3M melanoma = test system: MALME-3M melanoma
MDA-MB-231 breast = test system: MDA-MB-231 breast
SF-268 CNS = test system: SF-268 CNS
SF-295 CNS = test system: SF-295 CNS
SF-539 CNS = test system: SF-539 CNS
UACC-257 melanoma = test system: UACC-257 melanoma
M14 melanoma = test system: M14 melanoma
RXF 393 renal = test system: RXF 393 renal

O=C1C(SCCO)=C(SCCO)C(=O)N1c1ccc(-c2ccccc2)cc1 was tested, and the growth (NCI-H23 lung) was 88.9%, the growth (NCI-H226 lung) was 74.9% and the growth (NCI-H322M lung) was 124%. The growth (HOP-62 NSCLC) was 91.5%, the growth (NCI-H460 lung) was 108% and the growth (HOP-92 NSCLC) was 39.9%. The growth (NCI-H522 lung) was -61.3% (active), the growth (A549/ATCC NSCLC) was 105% and the growth (786-0 renal) was 82.3%. For the same compound, the growth (COLO 205 colon) was -56.5% (active), the growth (DU-145 prostate) was 27.1% and the growth (K-562 leukemia) was -0.074% (active). The growth (MALME-3M melanoma) was -44.5% (active), the growth (MDA-MB-231 breast) was 95% and the growth (SF-268 CNS) was 41.1%. For the same compound, the growth (SF-295 CNS) was 103%, the growth (SF-539 CNS) was 104% and the growth (UACC-257 melanoma) was -5.64% (active). The growth (M14 melanoma) was 85.7%.
With COc1ccc(C2=NN(C(=O)COc3ccc(Cl)cc3)C(O)(c3cc(F)c(Cl)cc3Cl)C2)cc1 (configuration not stated) the growth (NCI-H23 lung) was 96.3%, the growth (NCI-H226 lung) was 109% and the growth (NCI-H322M lung) was 83.4%. For the same compound, the growth (HOP-62 NSCLC) was 61.8%, the growth (NCI-H460 lung) was 109% and the growth (HOP-92 NSCLC) was 39.4%. It also gave a growth (NCI-H522 lung) of 79.5%, a growth (A549/ATCC NSCLC) of 96.4% and a growth (786-0 renal) of 82%. For the same compound, the growth (COLO 205 colon) was 101%, the growth (DU-145 prostate) was 105% and the growth (K-562 leukemia) was 82.4%. It also gave a growth (MALME-3M melanoma) of 85.8%, a growth (MDA-MB-231 breast) of 105% and a growth (RXF 393 renal) of 94.1%. For the same compound, the growth (SF-268 CNS) was 102%, the growth (SF-295 CNS) was 80.6% and the growth (SF-539 CNS) was 89.3%. For the same compound, the growth (UACC-257 melanoma) was 98.6% and the growth (M14 melanoma) was 85.2%.
For CN(C)CCNc1nc2ccccc2c2c(=O)c3ccccc3sc12, the growth (NCI-H23 lung) was 31.8%, the growth (NCI-H226 lung) was 36.5% and the growth (NCI-H322M lung) was 43.1%. For the same compound, the growth (HOP-62 NSCLC) was 21.7%, the growth (NCI-H460 lung) was 1.33% (active) and the growth (HOP-92 NSCLC) was 4.02% (active). The growth (NCI-H522 lung) was 14.4%, the growth (A549/ATCC NSCLC) was 13.2% and the growth (786-0 renal) was 28.6%. For the same compound, the growth (COLO 205 colon) was -79.6% (active), the growth (DU-145 prostate) was 8.96% (active) and the growth (K-562 leukemia) was -35.1% (active). For the same compound, the growth (MALME-3M melanoma) was 12.2%, the growth (MDA-MB-231 breast) was -11.6% (active) and the growth (RXF 393 renal) was 6.42% (active). The growth (SF-268 CNS) was 26.3%, the growth (SF-295 CNS) was 0.247% (active) and the growth (SF-539 CNS) was 36.7%. The growth (UACC-257 melanoma) was 28.8% and the growth (M14 melanoma) was -54.7% (active).
CN(C)C(=O)Nc1nc2cc(Cl)c(Cl)cc2[nH]1 was tested, and the growth (NCI-H23 lung) was 11.4%, the growth (NCI-H226 lung) was 30.4% and the growth (NCI-H322M lung) was 39.9%. For the same compound, the growth (HOP-62 NSCLC) was -38.6% (active), the growth (NCI-H460 lung) was 2.78% (active) and the growth (HOP-92 NSCLC) was 75.3%. The growth (NCI-H522 lung) was -58.1% (active), the growth (A549/ATCC NSCLC) was 3.32% (active) and the growth (786-0 renal) was -66.2% (active). The growth (COLO 205 colon) was -12.9% (active), the growth (DU-145 prostate) was 4.55% (active) and the growth (K-562 leukemia) was -10% (active). It also gave a growth (MALME-3M melanoma) of 47.4%, a growth (MDA-MB-231 breast) of 46.1% and a growth (SF-268 CNS) of 36.5%. The growth (SF-295 CNS) was 9.99% (active), the growth (SF-539 CNS) was -24.7% (active) and the growth (UACC-257 melanoma) was 17%. The growth (M14 melanoma) was -66.9% (active).
O=C1CN(CCN2CC(=O)NC(=O)C2)CC(=O)N1 showed a growth (NCI-H23 lung) of 95.9%, a growth (NCI-H226 lung) of 94.7% and a growth (NCI-H322M lung) of 84.3%. The growth (HOP-62 NSCLC) was 93.4%, the growth (NCI-H460 lung) was 117% and the growth (HOP-92 NSCLC) was 72.3%. It also gave a growth (NCI-H522 lung) of 97.1%, a growth (A549/ATCC NSCLC) of 101% and a growth (786-0 renal) of 97.1%. It also gave a growth (COLO 205 colon) of 118%, a growth (DU-145 prostate) of 90.7% and a growth (K-562 leukemia) of 106%. The growth (MALME-3M melanoma) was 94.5%, the growth (MDA-MB-231 breast) was 102% and the growth (SF-268 CNS) was 108%. It also gave a growth (SF-295 CNS) of 85.9%, a growth (SF-539 CNS) of 118% and a growth (UACC-257 melanoma) of 104%. For the same compound, the growth (M14 melanoma) was 94.8%.
CC(=O)Nc1ccc(OC(=O)c2ccccc2O)cc1 gave a growth (NCI-H23 lung) of 99.5%, a growth (NCI-H226 lung) of 106% and a growth (NCI-H322M lung) of 111%. It also gave a growth (HOP-62 NSCLC) of 99.8%, a growth (NCI-H460 lung) of 106% and a growth (HOP-92 NSCLC) of 85%. It also gave a growth (NCI-H522 lung) of 106%, a growth (A549/ATCC NSCLC) of 102% and a growth (786-0 renal) of 107%. The growth (COLO 205 colon) was 108%, the growth (DU-145 prostate) was 110% and the growth (K-562 leukemia) was 88.1%. For the same compound, the growth (MALME-3M melanoma) was 105%, the growth (MDA-MB-231 breast) was 108% and the growth (RXF 393 renal) was 114%. The growth (SF-268 CNS) was 106%, the growth (SF-295 CNS) was 95.3% and the growth (SF-539 CNS) was 108%. For the same compound, the growth (UACC-257 melanoma) was 111% and the growth (M14 melanoma) was 109%.
Compound Oc1ccc(O)c(-[n+]2ccccc2)c1 has a growth (NCI-H23 lung) of 99.4%, a growth (NCI-H226 lung) of 93% and a growth (NCI-H322M lung) of 109%. It also gave a growth (HOP-62 NSCLC) of 94.2%, a growth (NCI-H460 lung) of 105% and a growth (HOP-92 NSCLC) of 92.6%. For the same compound, the growth (NCI-H522 lung) was 82.7%, the growth (A549/ATCC NSCLC) was 83.8% and the growth (786-0 renal) was 95.3%. For the same compound, the growth (COLO 205 colon) was 112%, the growth (DU-145 prostate) was 108% and the growth (K-562 leukemia) was 107%. The growth (MALME-3M melanoma) was 112%, the growth (MDA-MB-231 breast) was 110% and the growth (RXF 393 renal) was 106%. The growth (SF-268 CNS) was 102%, the growth (SF-295 CNS) was 110% and the growth (SF-539 CNS) was 108%. The growth (UACC-257 melanoma) was 95.1% and the growth (M14 melanoma) was 103%.
With O=C(COc1ccc(Cl)cc1Cl)N1N=C(c2ccc(Cl)cc2Cl)CC1(O)c1cc(F)c(Cl)cc1Cl (configuration not stated) the growth (NCI-H23 lung) was 98.7%, the growth (NCI-H226 lung) was 149% and the growth (NCI-H322M lung) was 110%. It also gave a growth (HOP-62 NSCLC) of 105%, a growth (NCI-H460 lung) of 107% and a growth (HOP-92 NSCLC) of 84.5%. The growth (NCI-H522 lung) was 95%, the growth (A549/ATCC NSCLC) was 107% and the growth (786-0 renal) was 101%. It also gave a growth (COLO 205 colon) of 95.4%, a growth (DU-145 prostate) of 123% and a growth (K-562 leukemia) of 64.4%. For the same compound, the growth (MALME-3M melanoma) was 129%, the growth (MDA-MB-231 breast) was 136% and the growth (RXF 393 renal) was 134%. For the same compound, the growth (SF-268 CNS) was 103%, the growth (SF-295 CNS) was 117% and the growth (SF-539 CNS) was 112%. It also gave a growth (UACC-257 melanoma) of 99% and a growth (M14 melanoma) of 94.1%.
